Data as given in the supplement of paper PMC6522484.
± gives the standard deviation of the averaged measurements.

Assays:
DLD1 [1] = assay: cell viability (CellTiter-Glo) relative to plate median (fraction of plate median); higher = more viable cells; conditions: 5 µM; treatment time 24 h; reporter: 7TFP
In short: (§1)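 Each entry is a luminescence signal normalised to the plate median, averaged over independent replicates. The replicate count was two, and the cells were colorectal cancer lines with stable lentiviral TCF/Wnt firefly luciferase reporters exposed to library compounds at a final 5 µM for 24 h. Firefly luciferase and CellTiterGlo were measured on parallel plates.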

HCT116 = assay: as above; conditions: 5 µM; treatment time 24 h; reporter: TCF4/Wnt
In short: as §1

SW480 [2] = assay: as above; conditions: 5 µM; treatment time 24 h; reporter: 7TFP
In short: as §1

DLD1 [3] = assay: TCF/Wnt firefly luciferase reporter signal relative to plate median (fraction of plate median); higher = higher Wnt reporter signal; conditions: 5 µM; treatment time 24 h; reporter: 7TFP
In short: as §1

SW480 [4] = assay: as above; conditions: 5 µM; treatment time 24 h; reporter: 7TFP
In short: as §1

Row | Compound | cell viability (DLD1 [1]) | cell viability (HCT116) | cell viability (SW480 [2]) | TCF/Wnt firefly luciferase reporter signal (DLD1 [3]) | TCF/Wnt firefly luciferase reporter signal (SW480 [4])
1 | COc1cc([C@@H]2c3cc4c(cc3[C@@H](O)[C@H]3COC(=O)[C@H]23)OCO4)cc(OC)c1O | 0.952 ± 0.082 | 0.613 ± 0.12 | 1.06 ± 0.021 | 0.785 ± 0.17 | 0.742 ± 0.084
2 | CC1=CCCC2C1(C)CCC(C)C2(C)CC/C(C)=C/Cn1c[n+](C)c2c(N)ncnc21 (stereo not given) [AGELASINE (stereochemistry of diterpene unknown)] | 1.02 ± 0.14 | 1.06 ± 0.071 | 0.94 ± 0.015 | 1.18 ± 0.092 | 1.07 ± 0.078
3 | CC1=C2[C@H]3OC(=O)[C@@H](C)[C@@H]3CC[C@@]2(C)C=CC1=O | 1.08 ± 0.15 | 1.06 ± 0.078 | 1.03 ± 0.043 | 0.968 ± 0.026 | 1.06 ± 0.12
4 | C/C(=C\c1csc(C)n1)[C@@H]1C[C@@H]2O[C@@H]2CCC[C@H](C)[C@H](O)[C@@H](C)C(=O)C(C)(C)[C@@H](O)CC(=O)O1 [Epothilone A] | 1.09 ± 0.021 | 0.464 ± 0.073 | 1.14 ± 0.099 | 0.732 ± 0.076 | 0.8595 ± 0.0078
5 | c1ccc2nc(N3CCNCC3)ccc2c1 | 0.9935 ± 0.0092 | 1.02 ± 0.081 | 0.974 ± 0.025 | 1.02 ± 0.15 | 0.932 ± 0.028
6 | CCN1C[C@]2(COC)[C@H](O)C[C@H](OC)[C@@]34[C@@H]5C[C@@]6(O)[C@H](OC(=O)c7ccccc7)[C@@H]5[C@@](OC(C)=O)([C@@H]([C@H](OC)[C@H]23)[C@@H]14)[C@@H](O)[C@@H]6OC | 0.943 ± 0.066 | 1.04 ± 0.05 | 1.02 ± 0.06 | 0.931 ± 0.057 | 0.955 ± 0.19
7 | CCOC(=O)C1C(C=C(C)C)C1(C)C (stereo not given) | 0.913 ± 0.11 | 0.961 ± 0.038 | 0.932 ± 0.05 | 0.906 ± 0.064 | 1.02 ± 0.035
8 | CC1C[C@H]2CC(=O)[C@H]3CCCN4CCC[C@H]2[C@]34C1.[O-][Cl+3]([O-])([O-])O (stereo not given in full) | 0.97 ± 0.011 | 1.01 ± 0.031 | 0.933 ± 0.0042 | 1.1 ± 0.099 | 1.1 ± 0.16
9 | NCC(CC(=O)O)c1ccc(Cl)cc1 (stereo not given) | 0.998 ± 0.088 | 0.9975 ± 0.0035 | 1.03 ± 0.028 | 0.897 ± 0.1 | 1.02 ± 0.12
10 | CCC1(C2=NCCN2)Cc2ccccc2O1 (stereo not given) | 0.9965 ± 0.005 | 1.04 ± 0.021 | 1.02 ± 0.09 | 1.015 ± 0.0071 | 1.04 ± 0.035
11 | O=C1C=C2C=C[C@@H]3C[C@@]2(O1)[C@H]1CCCCN31 | 1.1 ± 0.057 | 1.11 ± 0.064 | 1.02 ± 0.063 | 1.01 ± 0.023 | 0.988 ± 0.013
12 | COc1cccc(C2(O)CCCCC2CN(C)C)c1 (stereo not given) | 0.997 ± 0.019 | 1.03 ± 0.047 | 1 ± 0.036 | 1.09 ± 0.057 | 1.09 ± 0.021
13 | CCOC(=O)c1cncn1[C@H](C)c1ccccc1 | 1.04 ± 0.035 | 0.987 ± 0.018 | 0.9905 ± 0.0078 | 0.965 ± 0.013 | 0.995 ± 0.022
14 | COS(C)(=O)=O | 1.07 ± 0.071 | 0.901 ± 0.021 | 1.015 ± 0.0071 | 0.98 ± 0.14 | 0.958 ± 0.074
15 | CC[C@@H](C(=O)[C@@H](C)[C@@H](O)[C@H](C)[C@@H]1O[C@@H]([C@@H](CC)C(=O)O)CC[C@@H]1C)[C@H]1O[C@]2(C=C[C@@H](O)[C@]3(CC[C@@](C)([C@H]4CC[C@](O)(CC)[C@H](C)O4)O3)O2)[C@H](C)C[C@@H]1C | 0.948 ± 0.14 | 0.978 ± 0.073 | 1.07 ± 0.05 | 0.783 ± 0.11 | 0.897 ± 0.089
16 | Cc1ccc(O)cc1.Cc1cccc(O)c1.Cc1ccccc1O | 1.085 ± 0.0071 | 1.08 ± 0.14 | 1.01 ± 0.014 | 1.09 ± 0.064 | 1.09 ± 0.057

Row | Compound | cell viability (DLD1 [1]) | cell viability (HCT116) | cell viability (SW480 [2]) | TCF/Wnt firefly luciferase reporter signal (DLD1 [3]) | TCF/Wnt firefly luciferase reporter signal (SW480 [4])
17 | CCN1C[C@]2(OC(=O)c3ccccc3NC(C)=O)CC[C@H](OC)[C@@]34[C@@H]2C[C@@H]([C@@H]13)[C@@]1(O)C[C@H](OC)[C@H]2C[C@@H]4[C@]1(O)[C@H]2OC | 0.987 ± 0.033 | 0.988 ± 0.032 | 0.9965 ± 0.005 | 0.905 ± 0.083 | 0.98 ± 0.057
18 | COP(=O)(OC)OC=C(Cl)Cl | 1.05 ± 0.014 | 0.94 ± 0.099 | 0.994 ± 0.037 | 1.04 ± 0.18 | 1.03 ± 0.028
19 | CC(=O)O[C@@H]1CC[C@@]2(C)[C@@H](CC[C@@H]3[C@@H]2CC[C@]2(C)C(=O)CC[C@@H]32)C1 | 1.025 ± 0.0071 | 0.924 ± 0.28 | 1.01 ± 0.04 | 1.15 ± 0.035 | 1.08 ± 0.099
20 | C[C@@H]1C(=O)O[C@H]2[C@H]1CC[C@@]1(C)C=CC(=O)[C@@]3(C)O[C@@]213 [EPOXY (4,5alpha)-4,5-DIHYDROSANTONIN] | 0.995 ± 0.064 | 1.17 ± 0.071 | 1 ± 0.023 | 0.966 ± 0.09 | 0.902 ± 0.042
21 | C[C@H]1CC[C@]2(NC1)O[C@H]1C[C@H]3[C@@H]4CC[C@H]5C[C@@H](O)CC[C@]5(C)[C@H]4CC[C@]3(C)[C@H]1[C@@H]2C | 0.956 ± 0.076 | 1.01 ± 0.052 | 0.988 ± 0.06 | 1.03 ± 0.035 | 1.09 ± 0.057
22 | CC(C)(C#N)O[C@@H]1O[C@H](CO)[C@@H](O)[C@H](O)[C@H]1O | 0.945 ± 0.078 | 1.06 ± 0.014 | 0.992 ± 0.0014 | 0.953 ± 0.036 | 0.933 ± 0.036
23 | [O-][n+]1ccccc1[S-].[O-][n+]1ccccc1[S-].[Zn+2] | 0.515 ± 0.32 | 0.19 ± 0.11 | 0.628 ± 0.13 | 0.216 ± 0.13 | 0.165 ± 0.15
24 | C[C@]12CCC3C(CC[C@H]4C[C@H](OS(=O)(=O)O)CC[C@]34C)C1CCC2=O (stereo not given in full) | 1.03 ± 0.021 | 1.02 ± 0.079 | 1.04 ± 0.061 | 0.755 ± 0.015 | 0.966 ± 0.039
25 | O=c1[nH]c2ccccc2n1CCCN1CCC(n2c(=O)[nH]c3cc(Cl)ccc32)CC1 [Domperidone] | 0.898 ± 0.1 | 0.83 ± 0.042 | 0.94 ± 0.063 | 0.997 ± 0.09 | 0.814 ± 0.071
26 | C[N+]1(C)[C@@H]2C[C@@H](OC(=O)[C@H](CO)c3ccccc3)C[C@H]1[C@@H]1O[C@@H]12 | 1.09 ± 0.021 | 0.971 ± 0.069 | 1.035 ± 0.0071 | 0.9885 ± 0.005 | 1.085 ± 0.0071
27 | CC(=O)[C@H]1CC[C@H]2[C@@H]3CC[C@H]4C[C@H](O)CC[C@]4(C)[C@H]3CC[C@]12C | 0.966 ± 0.049 | 0.97 ± 0.0057 | 0.99 ± 0.014 | 0.902 ± 0.047 | 0.912 ± 0.059
28 | CC1=C(O)C(=O)C=C2C1=CC=C1[C@@]2(C)CC[C@@]2(C)[C@@H]3C[C@](C)(C(=O)O)CC[C@]3(C)CC[C@]12C | 0.801 ± 0.11 | 0.837 ± 0.065 | 1 ± 0.012 | 0.863 ± 0.083 | 0.787 ± 0.12
29 | C[C@]12CC[C@H](O)C[C@@H]1CC[C@@H]1[C@@H]2CC[C@]2(C)C(=O)CC[C@@H]12 | 0.956 ± 0.038 | 0.9945 ± 0.0078 | 1.01 ± 0.11 | 1.075 ± 0.0071 | 1.01 ± 0.033
30 | CC(C)=CCC[C@]1(C)C=Cc2c(O)c3c(c(CC=C(C)C)c2O1)O[C@]12C(=C[C@@H]4C[C@H]1C(C)(C)O[C@@]2(C/C=C(/C)C(=O)O)C4=O)C3=O | 0.965 ± 0.12 | 0.993 ± 0.053 | 1.09 ± 0.14 | 1.05 ± 0.095 | 1.09 ± 0.028
31 | C/C=C(\C)C(=O)O[C@H]1C[C@@H](OC(C)=O)[C@@]2(C(=O)OC)CO[C@H]3[C@@H](O)[C@@](C)([C@]45O[C@@]4(C)[C@H]4C[C@@H]5O[C@@H]5OC=C[C@@]54O)[C@H]4[C@]1(CO[C@]4(O)C(=O)OC)[C@@H]32 | 0.998 ± 0.017 | 0.999 ± 0.087 | 0.959 ± 0.051 | 0.973 ± 0.052 | 0.962 ± 0.04
32 | N#Cc1c(Cl)c(Cl)c(Cl)c(C#N)c1Cl | 0.687 ± 0.075 | 0.465 ± 0.13 | 1.01 ± 0.052 | 0.293 ± 0.14 | 0.286 ± 0.15
